Compounds with a hit are over-represented: about 12% of the library has one in this group of screens.
HP1b chromo inh – inhibitors of HP1-beta chromodomain binding to methylated histone tails; AlphaScreen HP1-beta / biotin-H3K9me3 peptide binding; Potency, µM (doses to about 114 µM), usual class: inhibitors; 390,000 tested, 0.56% active; AID 540317; note: nearly all actives have a fitted effect of over 70% in size
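AlphaScreen: HP1-beta (50 nM) preformed 30 min with biotin-H3(1-18)K9me3 peptide (50 nM) in PBS pH 7.4, 0.01% Tween-20. Compound added for 30 min at RT, then streptavidin donor/nickel chelate acceptor beads (10 ug/mL) for 30 min.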
L3MBTL1 block – blocks human L3MBTL1; Q9Y468; AlphaScreen L3MBTL1–H3K9me1 peptide binding; Potency, µM (doses to about 57.1 µM), usual class: inhibitors; 230,000 tested, 0.66% active; AID 485360; note: nearly all actives have a fitted effect of over 60% in size
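AlphaScreen proximity signal between nickel-chelate acceptor and streptavidin donor beads (final 10 ug/mL) reports binding of 50 nM L3MBTL1 to 75 nM biotin-H3 K9me1 peptide; complex incubated with compounds 30 min at room temperature; cefsulodin titration as control.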
G9a inh – inhibitors of human histone lysine methyltransferase G9a | AID 504332 | G9a H3K9 monomethylation, AlphaScreen, 2 h | Potency, µM (top dose mostly 102 µM), usual class: inhibitors | 350,000 tested, 8.8% active | Q96KQ7; note: nearly all actives have a fitted effect of over 75% in size
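Step 1: enzyme (final 20 nM) with compound, 15 min RT. Step 2: substrate peptide 500 nM and SAM 20 uM, 2 h RT. Step 3: anti-H3K9me1 antibody and AlphaScreen beads, 10 min, then plate read.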
Sfp PPTase inh – Sfp phosphopantetheinyl transferase inhibition. Q9F4F7. Potency, µM, usual class: inhibitors. AID 1490. 310,000 tested, 3.5% active. Biochemical Sfp PPTase activity, qHTS;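 note: the enzyme is Sfp with the accession as filed and its product quenches rhodamine fluorescence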
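Fluorescence-quenching assay: 15 nM Sfp-PPTase preincubated 15 min at room temperature with compound, then 5 uM rhodamine-CoA and 12.5 uM BHQ-2-labelled YbbR peptide added. Fluorescence (ex 525/em 598 nm) read at start and after 30 min; difference gives rate.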
BAZ2B block – blocks human BAZ2B | AlphaScreen BAZ2B-H3K14Ac peptide displacement | Potency, µM (series often up to 114 µM), actives largely listed as inhibitors | 360,000 tested, 4.4% active; note: nearly all actives have a fitted effect of over 60% in size
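Inhibition is scored as reduced AlphaScreen emission. The BAZ2B/b-H3(5-23)K14Ac complex (50 nM each) in PBS pH 7.4, 0.01% Tween-20 meets compound (up to 110 uM) for 30 min at RT before bead addition.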
JMJD2A Tudor – inhibitors of human JMJD2A Tudor domain | AlphaScreen JMJD2A-Tudor / H3K4me3 peptide binding | Potency, µM (highest dose often 114 µM), hits mostly inhibitors | 390,000 tested, 4.4% active | AID 504339; note: nearly all actives have a fitted effect of over 50% in size
Target sequence (O75164 whole entry, looked up, the tested form may be a part): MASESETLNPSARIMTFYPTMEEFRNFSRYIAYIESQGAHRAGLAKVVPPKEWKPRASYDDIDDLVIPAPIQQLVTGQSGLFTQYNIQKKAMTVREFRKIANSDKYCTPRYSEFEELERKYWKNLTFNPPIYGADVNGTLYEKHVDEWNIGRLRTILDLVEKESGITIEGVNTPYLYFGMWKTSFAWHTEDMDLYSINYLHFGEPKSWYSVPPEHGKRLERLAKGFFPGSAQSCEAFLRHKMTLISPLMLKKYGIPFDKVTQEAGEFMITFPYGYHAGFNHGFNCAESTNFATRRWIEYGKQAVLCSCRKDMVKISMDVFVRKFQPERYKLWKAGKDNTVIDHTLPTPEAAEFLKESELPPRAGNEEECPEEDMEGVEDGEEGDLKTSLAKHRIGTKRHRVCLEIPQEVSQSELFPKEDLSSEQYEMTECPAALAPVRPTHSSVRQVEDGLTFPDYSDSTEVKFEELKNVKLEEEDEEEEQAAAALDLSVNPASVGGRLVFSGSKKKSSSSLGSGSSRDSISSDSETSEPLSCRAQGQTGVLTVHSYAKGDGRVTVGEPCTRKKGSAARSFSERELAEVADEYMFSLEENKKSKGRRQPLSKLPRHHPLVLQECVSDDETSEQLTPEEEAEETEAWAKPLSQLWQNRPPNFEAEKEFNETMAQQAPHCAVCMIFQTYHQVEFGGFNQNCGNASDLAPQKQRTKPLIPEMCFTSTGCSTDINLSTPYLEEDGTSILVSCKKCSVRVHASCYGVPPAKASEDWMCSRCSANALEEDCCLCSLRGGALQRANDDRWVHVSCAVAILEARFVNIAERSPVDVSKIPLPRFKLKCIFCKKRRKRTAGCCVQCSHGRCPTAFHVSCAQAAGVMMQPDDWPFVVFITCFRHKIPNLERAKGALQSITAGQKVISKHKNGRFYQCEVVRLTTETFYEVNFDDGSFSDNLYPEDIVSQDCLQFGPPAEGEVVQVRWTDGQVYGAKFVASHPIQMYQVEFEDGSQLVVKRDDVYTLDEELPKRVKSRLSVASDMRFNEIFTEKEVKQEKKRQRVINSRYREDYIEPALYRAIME
Hits are given with their value; - = inactive; ? = inconclusive; . = not tested or not shown; [ ] = another dose, or the depositor's remark. Calls come from the whole dose curve; as a rule, active = well fitted curve in the direction sought with a large enough effect; inconclusive = small, poorly fitted or top-dose-only effect, or another doubt; inactive = no such curve, though single readings can be large; an effect the other way counts as inactive or inconclusive.

SMILES | HP1b chromo inh | L3MBTL1 block | G9a inh | Sfp PPTase inh | BAZ2B block | JMJD2A Tudor
Cc1cc(Cl)ccc1Oc1ncnc2oc(-c3ccccc3)cc12 | - | - | -[0.501 µM] | - | 79.4µM | ?
CCOC(=O)C1=C(Cc2ccc(F)cc2)C(=O)c2ccccc2C1=O | ? | . | 8.91µM | 8.91µM | 39.8µM | 20µM
Cc1ccc(C)c(N2CCN(CCCNC(=O)c3cnn(-c4ccccc4Cl)c3C3CCN(C(=O)OC(C)(C)C)CC3)CC2)c1 | - | . | ? | . | - | ?
CCOc1cc(NC(=O)c2ccccn2)c(OCC)cc1NC(=O)CC(C)C | - | - | - | - | - | 20µM
O=S(=O)(c1c(F)cccc1F)N1CCN(C(=S)NCc2ccc3c(c2)OCO3)CC1 | - | - | 32µM | - | - | -
CCCCOc1ccc(C2/C(=C(\O)c3ccc4c(c3)OCCO4)C(=O)C(=O)N2CCCN2CCOCC2)cc1 (stereo unspecified) | - | . | ? | - | - | -
COc1cc(/C=N/Nc2nc(C)cc(=O)[nH]2)ccc1OC(=O)c1cccnc1 | - | - | - | - | . | -
O=C(CSc1ncn[nH]1)c1ccc(OC(F)F)cc1 | - | . | 25.1µM | - | - | -
CC(C)(C)C(=O)NC(=S)Nc1ccc(Cc2ccncc2)cc1 | - | - | 35µM | - | - | ?
CCN(CC)c1ccc(NC(=O)OC)cc1 | - | . | 3.5µM | - | ? | ?
COc1ccc(-c2nc(CSCC(=O)N3CCc4ccccc4C3)c(C)o2)cc1OC | - | - | 35µM | - | - | ?
O=C(CCNC(=O)c1ccccc1Cl)Nc1ccccc1N1CCCC1 | - | . | . | - | - | -
CCOC(=O)C1=C(COC(=O)c2ccccc2OC)NC(=O)NC1C (stereo unspecified) | - | - | 3.2µM | . | - | -
Cc1cc(C(F)(F)F)nn1CC(=O)Nc1ccc2c(c1)OCO2 | - | . | - | - | - | -
CCCN(C(=O)c1nn(-c2ccc(C)cc2)c(=O)c2c1c1ccccc1n2C)c1ccccc1C | ? | . | - | . | . | -
COc1cc(C(=O)NNC(=S)NCc2ccco2)cc(OC)c1OC | - | - | 56µM | - | - | -
C/C(=N\Nc1nc(C)cc(=O)[nH]1)C1CC1 | - | - | 7.94µM | 39.8µM | - | 17.8µM
Cc1nc(-c2ccc(S(=O)(=O)NCc3ccc(N(C)C)cc3)cc2)co1 | - | . | ? | . | 40µM | 50µM
CCCC(=O)Nc1cccc(-c2nc3cc(C)c(C)cc3o2)c1C | - | . | - | . | - | -
C/C(=N\n1cnnc1)c1ccc(C#N)cc1 | - | - | - | - | - | -
CCn1c(CSCc2ccc(Cl)cc2)n[nH]c1=S | - | . | 3.16µM | - | - | 56.2µM
Cn1cccc1CNCc1ccccc1Cl | - | - | -[2.33 µM] | - | - | ?
O=C(NC(=S)Nc1ccc(Cc2ccncc2)cc1)c1ccc(F)cc1 | - | - | ? | 50µM | . | -
c1ccc(-n2cnc3cc(NCc4ccco4)ccc32)cc1 | ? | - | 11µM | - | ? | 79µM
Cc1ccc([N+](=O)[O-])cc1NC(=O)CSc1nnc(C)n1CC1CCCO1 (stereo unspecified) | - | . | - | - | - | -
SMILES | HP1b chromo inh | L3MBTL1 block | G9a inh | Sfp PPTase inh | BAZ2B block | JMJD2A Tudor
COCCCn1c(-c2ccccc2Cl)n[nH]c1=S | - | . | 2.2µM | - | - | 7.9µM
COc1ccccc1NC(=O)Nc1nn(C)c2cccc(N(C)C)c12 | ? | . | 14.1µM | - | ? | ?
O=C(Cn1cc(S(=O)(=O)Cc2ccc([N+](=O)[O-])cc2)c2ccccc21)N1CCOCC1 | - | . | 8.9µM | 40µM | - | -
O=C(Nc1cccc(S(=O)(=O)NC2=NCCC2)c1)c1cc(-c2ccco2)nc2ccccc12 | ? | 7.1µM | 40µM | - | 35µM | ?
CC(C)c1nnc(NC(=O)C2CCN(C(=O)C(C)(C)C)CC2)s1 | - | . | . | . | . | -
CC(=O)OCCCNc1cc(SCc2ccco2)c2nonc2c1[N+](=O)[O-] | ? | ? | ? | 25µM | ? | 50µM
CC(C)C1=CC2=CC[C@@H]3[C@@](C)(C(=O)O)CCC[C@]3(C)C2CC1 (stereo partly specified) | . | . | . | - | . | .
COc1ccccc1N1CCN(CC(=O)Nc2ccc(CN3CCCCC3)cc2)CC1 | ? | - | 10µM | ? | 50µM | 4µM
CCCSC1=C(C#N)C(c2cc(OC)ccc2OC)CC(=O)N1 (stereo unspecified) | - | - | - | - | - | -
COc1ccc(/C=C2/SC(=S)N(NS(=O)(=O)c3ccccc3)C2=O)cc1 | - | . | ? | - | - | ?
Cc1ccc(-c2nc(C(=O)NCc3ccccc3Cl)c3n2CCCCC3)cc1 | - | . | - | . | - | -
CCOC(=O)c1c(CSc2ccccc2)n(C)c2ccc(O)cc12 | - | . | 35µM | - | - | -
Cc1c(/C(O)=C2/C(=O)C(=O)N(Cc3cccnc3)C2c2ccccn2)cnn1-c1ccccc1 (stereo unspecified) | - | - | 32µM | - | 50µM | ?
CCCn1cnc2cc(NC(=O)c3cc(OC)c(OC)c(OC)c3)ccc21 | - | . | - | . | - | -
CCc1ccc(CN(C)C(=O)c2cc(COc3ccc(OC)cc3Cl)on2)nc1 | - | . | - | - | - | -
Cc1ccc(N=C2NC(=O)/C(=C\c3ccsc3)S2)c(C)c1 | - | - | - | 79.4µM | - | ?
O=[N+]([O-])/C(C(Cl)=C(Cl)Cl)=C(\Nc1ccc(F)cc1)n1cncn1 | . | . | 8.9µM | - | 28µM | .
COc1ccc(OCc2nnc(SCC(=O)NC3CCCCC3)o2)cc1 | - | . | - | - | - | ?
O=C(CCCN1C(=O)/C(=C/c2ccccc2OC(F)F)SC1=S)Nc1cccnc1 | - | - | . | . | . | 18µM
CCOc1ncccc1C(=O)OCC(=O)Nc1ccc(C(N)=O)cc1 | - | - | - | - | - | -[11.4 µM]
Cc1cc(C(=O)N/N=C/c2ccc(O)c(O)c2O)c(C)n1-c1ccccc1 | ? | ? | 10µM | 8.9µM | 56µM | 56µM
O=S(=O)(NCC1CCCN(Cc2ccccc2O)C1)c1cccc2cccnc12 (stereo unspecified) | - | . | 70.8µM | - | - | -
Cc1cc(C)c2sc(N(Cc3cccnc3)C(=O)CCOc3ccccc3)nc2c1 | - | . | - | . | - | -
CCN(CC)C(=O)C1CCCN(C(=O)c2cc(COc3cccc(OC)c3)on2)C1 (stereo unspecified) | - | . | - | - | - | -
O=C(CCN1CCCCC1)NNC(=S)NC(=O)c1ccc(Br)cc1 | - | ? | 11.2µM | - | ? | ?
